Measurements from PubChem BioAssay (NCI).
Compounds without any hit were thinned out: in the full panel of roughly 83,000, 20% have a hit.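 A percent growth of 40 corresponds to 60% growth inhibition; 0 means no net growth; -100 means all cells died. Active threshold: below 10.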 A number with no mark means an inactive call. Activity calls are given as the source filed them.

How the values were obtained:
Experiment in all cases: NCI-60 one-dose screen, 48 h (100 = growth as untreated, 0 = no growth, -100 = all killed)
Settings in all cases: 10 µM unless noted
NCI-H23 lung = system: NCI-H23 lung
NCI-H226 lung = system: NCI-H226 lung
NCI-H322M lung = system: NCI-H322M lung
HOP-62 NSCLC = system: HOP-62 NSCLC
NCI-H460 lung = system: NCI-H460 lung
HOP-92 NSCLC = system: HOP-92 NSCLC
NCI-H522 lung = system: NCI-H522 lung
A549/ATCC NSCLC = system: A549/ATCC NSCLC
786-0 renal = system: 786-0 renal
COLO 205 colon = system: COLO 205 colon

SMILES | growth (NCI-H23 lung) | growth (NCI-H226 lung) | growth (NCI-H322M lung) | growth (HOP-62 NSCLC) | growth (NCI-H460 lung) | growth (HOP-92 NSCLC) | growth (NCI-H522 lung) | growth (A549/ATCC NSCLC) | growth (786-0 renal) | growth (COLO 205 colon)
CC(=O)CC(C)(C)c1ccc(Cl)cc1 | 95.5% | 99% | 107% | 93.3% | 108% | 80% | 95.5% | 103% | 97.8% | 116%
CC(C)c1c(C(=O)Nc2ccccc2)c(-c2ccccc2)c(-c2ccc(F)cc2)n1CC[C@@H]1CC=CC(=O)O1 | 1.14% (active) | 39.7% | 58.6% | 12.4% | 5.24% (active) | -24.5% (active) | -33.4% (active) | -9.24% (active) | -26.2% (active) | -49.9% (active)
O=C1/C(=C/c2ccccc2)CN(CCC(=O)N2C/C(=C\c3ccccc3)C(=O)/C(=C/c3ccccc3)C2)C/C1=C\c1ccccc1 | 85.4% | 84.7% | 90.4% | 118% | 84.7% | 63.1% | 53.9% | 88.2% | 73% | 82.4%
CCCCNP1(NCCCC)=NP(NCCCC)(NCCCC)=NP(NCCCC)(NCCCC)=NP(NCCCC)(NCCCC)=N1 | -49.6% (active) | 22.4% | 9.1% (active) | 10.2% | -8.78% (active) | -24.3% (active) | 7.68% (active) | 0.875% (active) | -6.24% (active) | -26.2% (active)
COC(=O)[C@@H]1CC[C@]2(C)[C@H](CC[C@@H]3O[C@@]32C)[C@@]1(C)CC(=O)c1ccoc1 | 98.5% | 91.8% | 102% | 95.1% | 101% | 93.3% | 80.4% | 83.3% | 107% | 113%
CC#CC#Cc1cccc(=O)o1 | 40.4% | 74.4% | 50.3% | 110% | 83.5% | 35.3% | 59.2% | 104% | 83.5% | 46.8%
CCCCCCCCSC1=CC(=O)C(OC)=C(OC)C1=O | 26.6% | 80.9% | 89.4% | 91.3% | 45.9% | -31.3% (active) | -97.8% (active) | 57.2% | 61.9% | 37.1%
CCN(CC)c1ccc(/C=C/C2=[N+](C)c3ccccc3C2(C)C)cc1 | 18.6% | 9.04% (active) | 27.2% | 13.8% | 3.05% (active) | -10.7% (active) | 5.08% (active) | 14.4% | 8.12% (active) | 4.92% (active)
COc1cc(-c2cc(-c3nc4ccc(Cl)cc4[nH]3)[nH]n2)cc(OC)c1OC | 45.5% | 18.1% | 51.4% | 40.1% | 60.4% | 67.2% | 45.3% | 50% | 65.1% | 60.5%
COc1ccc(C(=O)c2sc3nc4c(cc3c2N)CCCC4)cc1OC | 39.3% | 37.1% | 86.8% | 38.5% | 13% | 67.3% | 12.6% | 41.4% | 66.1% | 16.5%
O=C1C=CC(=O)N1c1ccc(Cc2ccc(N3C(=O)C=CC3=O)cc2)cc1 | 86% | 84.8% | 100% | 90.5% | 94.8% | 90% | 94.5% | 111% | 97.1% | 115%
Cn1c2c(Cl)c(Cl)ccc2c2ccn3c(=O)c4ccccc4nc3c21 | 89% | 90.8% | 90.9% | 68% | 104% | 92.7% | 84.8% | 108% | 99.2% | 100%
C=C1CCC2C3(C)COC(C)(C)OC3CCC2(C)C1C/C=C1/C(=O)OCC1OC(C)=O (stereo not given) | 50.4% | 50.3% | 100% | 112% | 95.4% | 123% | -88.7% (active) | 61.7% | 48.5% | -0.595% (active)
